Legend:
Type in all cases: functional
[1] = test system: Plasmodium falciparum; experiment: GSK_TCMDC: Inhibition of Plasmodium falciparum 3D7 in whole red blood cells, using parasite LDH activity as an index of growth. Test compounds present at 2uM
[2] = test system: Plasmodium falciparum; experiment: GSK_TCMDC: Inhibition of Plasmodium falciparum Dd2 in whole red blood cells, using parasite LDH activity as an index of growth. Test compounds present at 2uM
[3] = test system: HepG2; experiment: GSK_TCMDC: Percent inhibition of human HepG2 cell line. Test compounds present at 10uM.

| Compound | Inhibition [1] | Inhibition [2] | Inhibition [3] |
| --- | --- | --- | --- |
| Cc1cc(-c2cccc(CNC3CCN(C)CC3)c2)ccc1S(=O)(=O)NCCN1CCCC1.O=C(O)C(F)(F)F | 100% | 0% | 18% |
| NC1=NC(c2ccccc2)(c2ccccn2)C(=O)N1CCCc1ccccc1.O=C(O)C(F)(F)F (stereo not drawn) | 85% | 64% | 0% |
| CCc1cccc2sc(N3CCN(C(=O)c4ccc([N+](=O)[O-])o4)CC3)nc12 | 97% | 94% | 2% |
| Cc1cc(N[C@@H](Cc2ccccc2)C(=O)Nc2ccccc2)nc(NCCc2cccnc2)n1.O=C(O)C(F)(F)F | 95% | 57% | 32% |
| CC(Oc1cc(-n2cnc3ccc(NC(=O)CCN4CCCCC4)cc32)sc1C(N)=O)c1ccccc1Cl (stereo not drawn) | 99% | 98% | 95% |
| O=C(/C=C/c1ccc(Cl)c(Cl)c1)NC1CCC(CN2CCC(c3nc4ccccc4n3CCCO)CC2)CC1 (stereo not drawn) | 99% | 28% | 28% |
| CC(CN(C)C)C(=O)Nc1cccc(-c2ccc(-c3nc4cc(F)ccc4[nH]3)cc2)c1 (stereo not drawn) | 100% | 100% | 11% |
| O=C(NC(CCCN1CCC(c2ccccc2)CC1)c1ccc(Cl)c(Cl)c1)c1cc(C(F)(F)F)cc(C(F)(F)F)c1 (stereo not drawn) | 92% | 87% | 33% |
| CCCCCCNC(=O)C1Cc2c([nH]c3ccc(Br)cc23)C2(CCN(Cc3ccccc3)CC2)N1 (stereo not drawn) | 100% | 75% | 100% |
| COc1ccc(NC(=O)Nc2nc(-c3ccc(Cl)c(C)c3)cs2)cc1N1CCN(C)CC1.Cl | 99% | 89% | 9% |
| Cc1ccc2[nH]c(Nc3ccc(Nc4nc5cc(C)ccc5[nH]4)c(C)c3)nc2c1 | 99% | 94% | 12% |
| CN(C)c1ccc(Br)c(Br)c1 | 86% | 0% | 17% |
| COc1ccc(O)c(C(=O)c2cc(C(=O)NC3CCCCC3)c(=O)n(C3CCCCC3)c2)c1 | 99% | 62% | 8% |
| Cc1c(CN2CCCCC2)cccc1OCCCNc1nc(NCCc2ccc(O)cc2)nc(N2CCNCC2)n1.O=C(O)C(F)(F)F | 100% | 23% | 26% |
| CC(C)[C@H](NCC(=O)c1ccccc1)C(=O)O.Cl | 99% | 0% | 6% |
| Cn1cc(C2CCN(CCCCNC(=O)c3sc(-c4ccc(C(F)(F)F)cc4)nc3CO)CC2)c2ccccc21 | 95% | 15% | 46% |

| Compound | Inhibition [1] | Inhibition [2] | Inhibition [3] |
| --- | --- | --- | --- |
| C#CCOc1ccc2ccccc2c1CNCCCCCCNCc1c(OCC#C)ccc2ccccc12.CS(=O)(=O)O | 100% | 98% | 100% |
| CCNc1cc(C(=O)N[C@@H](Cc2ccccc2)[C@H](O)CNCc2cccc(OC)c2C)cc(N2CCCCS2(=O)=O)c1.O=CO | 97% | 98% | 8% |
| CCOc1ccc2c(=NN=Cc3ccc(F)cc3)cc(C)[nH]c2c1 | 100% | 99% | 22% |
| COc1ccc(Nc2nc(N/N=C/c3cc(Br)ccc3O)nc(Nc3ccc([N+](=O)[O-])cc3)n2)cc1 | 97% | 37% | 27% |
| COc1ccc2nccc(NC(=O)CNCc3ccc(-c4ccccc4)cc3)c2c1 | 100% | 35% | 11% |
| CC[C@H](C)CNC(=O)c1cccc(-c2cccc(CNCC3CNCCCO3)c2)n1.O=C(O)C(F)(F)F (stereo partly drawn) | 91% | 54% | 15% |
| CN1CCN(c2cc3c(cc2Br)CCN3C(=O)Nc2ccc(-c3cnc4ccccc4c3)cc2)CC1 | 99% | 79% | 100% |
| O=C(CSc1nnc(-c2ccccc2Br)[nH]1)c1c[nH]c2ccccc12 | 100% | 95% | 7% |
| COc1ccc(CNCc2ccc(-c3ccc(-c4nc5cccc(C)c5[nH]4)s3)cc2)cc1.O=C(O)C(F)(F)F | 100% | 89% | 54% |
| Cc1cc(C2CCN(CCCCNC(=O)c3ccc(-c4ccc(C(F)(F)F)cc4)cc3)CC2)c(C)cc1OCCOC1CCCCO1 (stereo not drawn) | 95% | 5% | 30% |
| O=C(NC(c1ccccc1)c1ccc2cccnc2c1O)c1ccccc1 (stereo not drawn) | 94% | 63% | 53% |
| CC1(CCCCN2CCC(Oc3ccc(F)cc3F)CC2)C(=O)Nc2ccccc21.Cl (stereo not drawn) | 99% | 6% | 6% |
| Cn1cc(CN2CCCC(COC(c3ccccc3)c3ccccc3)C2)cn1 (stereo not drawn) | 99% | 99% | 24% |
| CCc1ccc(C2CCN(CCCCNC(=O)c3ccc(NC(=O)c4ccc(Cl)cc4)cc3)CC2)c(OCCO)c1 | 98% | 100% | 94% |
| CO/C(=C\C=C\c1cc2cc(Cl)c(Cl)cc2[nH]1)C(=O)NCCCN1CCN(C2CCCCC2)CC1 | 99% | 97% | 60% |
